# Inconclusive results are not listed. Entries that show only a call come without a potency. The source made the active and inactive calls. Calls follow the shape of the dose curve; as a rule, active = well fitted inhibition curve with a large enough effect; inconclusive = small, poorly fitted or top-dose-only effect; inactive = flat fitted curve, though single readings scatter.
# Tested on: Zika virus NS2B-NS3 protease
# Assay: Primary screen GU AMC qHTS for Zika virus inhibitors (AID 1347154); also: nearly all actives have a fitted effect of over 70% in size
# Conditions: Zika NS2B-NS3 unlinked protease, AMC fluorogenic substrate; series mostly up to 54.1 µM
# Description: Avindra Nath, Ph.D., National Institute of Neurological Disorders and Stroke (NINDS), Bethesda, MD
# Radhakrishnan Padmanabhan, Ph.D., Georgetown University (GU), Washington D.C.
# Zika Virus causes congenital defects, including microcephaly and is associated with Guillain-Barre syndrome, eningoencephalitis and myelitis in infected adult. […] Using a target-based approach, we hope to establish a screening paradigm to uncover novel, cell-active NS2B-NS3 protease (Zika Virus) specific inhibitors from NCATS' collection of small molecules using qHTS.
# Early Translation Branch (ETB)
# National Center for Advancing Translational Sciences (NCATS), Rockville, MD
# National Institute of Health (NIH), Bethesda, Maryland
# Padmanabhan lab provided the NS2B hydrophilic domain and NS3 protease domain in a noncovalent complex used for the unlinked assay. Control compound aprotinin is obtained from Thermo Scientific (#78432; Waltham, Massachusetts). NS2B-NS3 AMC substrate (Bz-Nle-Lys-Arg-Arg-AMC; Nle-KRR-AMC) purchased from Bachem (#I-1995; Torrance, CA). Ac-VKTGKR-AMC purchased from Genscript or Bachem, Ac-FAAGKR-AMC purchased from Genscript, Ac-GLVKRR-AMC purchased from Genscript, Ac-LKKR-AMC purchased from Genscript.
# GU AMC unlinked NS2B-NS3 protease qHTS protocol
# Briefly, 3 microL of Zika virus unlinked NS2B-NS3 protease (25 nM for linked final concentration), in assay buffer (10 mM Tris-HCl pH 8.0 with 0.01% Tween 20) was dispensed into a 1,536-well solid-bottom black plate (Greiner Bio One, Monroe, NC). […] Plates were then read immediately on a ViewLux High-throughput CCD imager (PerkinElmer, Waltham, MA) equipped with standard UV fluorescence optics (340(30) nm excitation, 450(20) nm emission) then incubated (room temperature, protected from light) for 15 minutes (~20% conversion). The change in fluorescence intensity over the 15-minute reaction period was normalized against no-inhibitor and no-enzyme controls and the resulting percent inhibition data were fitted to a 4-parameter Hill equation. Aprotinin was used as the intraplate control.
# Potency is read from the fitted curve at half-maximal effect.
row,SMILES,Potency
1,C[C@H](NC(=O)[C@@H](O)c1cc(F)cc(F)c1)C(=O)N[C@@H]1C(=O)N(C)c2ccccc2-c2ccccc21,inactive
2,C=C1C(=O)O[C@H]2[C@@H]1CCC(C)=CCC[C@@]1(C)O[C@@H]21,inactive
3,O=C1c2cccc(O)c2C(=O)c2c(O)cc(CO)cc21,inactive
4,C[C@H](NC(=O)Cc1cc(F)cc(F)c1)C(=O)N[C@H](C(=O)OC(C)(C)C)c1ccccc1,inactive
5,CCCCOc1ccc(C(=O)Nc2ccc(F)cc2F)cc1,inactive
6,NC(=O)Nc1sc(-c2ccc(F)cc2)cc1C(N)=O,inactive
7,CC[C@]12C=CCN3CC[C@@]4(c5cc([C@@]6(C(=O)OC)C[C@H]7C[C@@H](C(C)(F)F)CN(Cc8c6[nH]c6ccccc86)C7)c(OC)cc5N(C)[C@H]4[C@@](O)(C(=O)OC)[C@H]1OC(C)=O)[C@@H]32,inactive
8,CN[C@H](CC(C)C)C(=O)N[C@H]1C(=O)N[C@@H](CC(N)=O)C(=O)N[C@@H]2C(=O)N[C@H]3C(=O)N[C@H](C(=O)N[C@H](C(=O)O)c4cc(O)cc(O)c4-c4cc3ccc4O)[C@H](O)c3ccc(c(Cl)c3)Oc3cc2cc(c3O[C@@H]2O[C@H](CO)[C@@H](O)[C@H](O)[C@@H]2O[C@H]2C[C@](C)(N)[C@H](O)[C@H](C)O2)Oc2ccc(cc2Cl)[C@H]1O,inactive
9,N#CC(=C(N)Sc1ccc(N)cc1)c1ccccc1C(F)(F)F,inactive
10,C=CC1=C(C(=O)O)N2C(=O)[C@@H](NC(=O)C(=NO)c3csc(N)n3)[C@H]2SC1,inactive
11,c1ccc2c(Oc3nc(Nc4ccc(N5CCOCC5)cc4)c4ncn(C5CCCCC5)c4n3)cccc2c1,inactive
12,CCOC(=O)N1CCN([N+]([O-])=NOc2ccc([N+](=O)[O-])cc2[N+](=O)[O-])CC1,inactive
13,O=C1NCCc2[nH]c(-c3ccncc3)cc21,inactive
14,COc1cc2c(Nc3ccc(Cl)c(Cl)c3F)ncnc2cc1OCC1C[C@@H]2CN(C)C[C@H]2C1,inactive
15,O=C(CCCCCCC(=O)Nc1cccnc1)NO,inactive
16,CCS(=O)(=O)Nc1ccc2[nH]c(O)c(C(=Nc3ccc(CN4CCCCC4)cc3)c3ccccc3)c2c1,inactive
17,CC(=O)OCC(=O)[C@@]1(O)CC[C@H]2[C@@H]3CCC4=CC(=O)CC[C@]4(C)[C@@H]3C(=O)C[C@@]21C,inactive
18,Cc1ccc(-n2[nH]c(C)c(N=Nc3cccc(-c4cccc(C(=O)O)c4)c3O)c2=O)cc1C,19.2 µM (active)
19,Cc1onc(-c2ccccc2)c1C(=O)N[C@@H]1C(=O)N2[C@@H](C(=O)O)C(C)(C)S[C@@H]12,inactive
20,CCc1ccc(C(=O)Nc2cc(CN3CCN(C)CC3)cc(C(F)(F)F)c2)cc1C#Cc1cnc2ccnn2c1,inactive

row,SMILES,Potency
1,CN(C)c1ccc2cc(C(=O)N[C@@H](CCCN=C(N)CCl)C(=O)NCc3ccccc3)ccc2c1,inactive
2,CCc1cnn2c(NCc3ccc[n+]([O-])c3)cc(N3CCCC[C@@H]3CCO)nc12,inactive
3,CN1CCc2c(c3ccccc3n2Cc2ccc(C(=O)NO)cc2)C1,inactive
4,COC(=O)C1C2CC3c4[nH]c5cc(OC)ccc5c4CCN3CC2CC(OC(=O)c2cc(OC)c(OC)c(OC)c2)C1OC (stereo not given),inactive
5,COc1cc2c(cc1O)CCC1C2CC[C@@]2(C)C1CC[C@@H]2O (stereo not given in full),inactive
6,CC(=CC(=O)Nc1ccccc1C(=O)O)c1ccc2ccccc2c1,inactive
7,O=C1NC(O)CCN1[C@@H]1O[C@H](CO)[C@H](O)[C@H]1O (stereo not given in full),inactive
8,COc1cccc2c1C(=O)c1c(O)c3c(c(O)c1C2=O)C[C@@](O)(C(=O)CO)C[C@@H]3O[C@H]1C[C@H](N)[C@H](OC2CCCCO2)[C@H](C)O1 (stereo not given in full),inactive
9,COc1cc(OC)c(NC(=O)Nc2cc(C)on2)cc1Cl,inactive
10,Cc1noc(-c2ccc(CSCCC(=O)O)cc2)c1NC(=O)OC(C)c1ccccc1Cl (stereo not given),inactive
11,CC(=O)[C@]1(O)Cc2c(O)c3c(c(O)c2[C@@H](O[C@H]2C[C@H](N)[C@@H](O)[C@H](C)O2)C1)C(=O)c1ccccc1C3=O,inactive
12,CCCCCCCCCCCCCCCC(=O)OC[C@@H](NC(=O)C(Cl)Cl)[C@H](O)c1ccc([N+](=O)[O-])cc1,inactive
13,O=c1ccn([C@@H]2O[C@H](CO)[C@H](O)[C@@H]2F)c(=O)[nH]1,inactive
14,Oc1cc(-c2nc(-c3ccccc3)[nH]c2-c2ccncc2)ccc1Cl,inactive
15,CCOc1cc2c(c(F)c1OCC)C(=N)N(CC(=O)c1cc(N3CCOCC3)c(OC)c(C(C)(C)C)c1)C2,inactive
16,CCOC(=O)[C@H](CCc1ccccc1)N[C@@H](C)C(=O)N1[C@@H](C(=O)O)C[C@H]2CCC[C@@H]21,inactive
17,Oc1cc2c(cc1O)C1c3ccc(O)c(O)c3OCC1(O)C2 (stereo not given),24.1 µM (active)
18,COC(=O)C=CC(=O)OC,inactive
19,C=CC(=O)Nc1cccc(Nc2nc(NC3CCC(N(C)C)CC3)nc3c2ncn3C(C)C)c1 (stereo not given),inactive
20,COc1ccc2cc([S+]([O-])Cc3ncc(C)c(OC)c3C)nc2c1,inactive

# — PubChem BioAssay (NCATS)
